Measurements from PubChem BioAssay (Tox21).
Inconclusive results are not listed. Active and inactive are the calls of the source. Unless noted, calls follow the shape of the dose curve; as a rule, active = well fitted curve in the direction sought with a large enough effect in the repeat runs; inconclusive = weak or mixed curves; inactive = no such curve, though single readings can be large; an effect the other way counts as inactive or inconclusive.

How the values were obtained:
[1] = qHTS assay to identify small molecule agonists of the RXR signaling pathway - cell viability counter screen (AID 1159529);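 also: HEK 293T cells carrying an RXR-alpha UAS beta-lactamase reporter; series mostly up to about 77 µM; nearly all actives have a fitted effect of over 50% in size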
How it was run: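 RXR-alpha-UAS-bla HEK 293T cells in medium with 2% charcoal-stripped FBS were preincubated 5 hr, then exposed to compounds for 16 hr at 37 C. Viability was read as CellTiter-Glo luminescence after 30 min at room temperature.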

[2] = qHTS assay to identify small molecule antagonists of the retinoid acid receptor (RAR) signaling pathway - cell viability counter screen (AID 1159551); also: nearly all actives have a fitted effect of over 35% in size
How it was run: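 C3RL4 RARE-luciferase cells, 1,000/well, incubated overnight, then dosed with compound plus 1 uM retinol (final). After 6 hr at 37 C, viability read by CellTiter-Glo ATP luminescence following 30 min at room temperature.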

[3] = qHTS assay to identify small molecule antagonists of the retinoic acid receptor (RAR) signaling pathway (AID 1159552; also: nearly all actives have a fitted effect of over 50% in size)
How it was run: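 RARE-luc C3RL4 cells; cpds + 1 uM (final) retinol, 6 hr, 37 C/5% CO2; luciferase reagent, 30 min RT, luminescence readout. Inhibitors of retinol-driven signal scored.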

[4] = qHTS assay to identify small molecule agonists of the retinoic acid receptor (RAR) signaling pathway (AID 1159553)
How it was run: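 C3RL4 RARE-luciferase cells were seeded at 1,000/well and grown overnight at 37 C, then exposed to compounds for 6 hr at 37 C, 5% CO2. Luciferase reagent was added and luminescence was read after 30 min at room temperature.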

[5] = qHTS assay to identify small molecule antagonists of the estrogen related receptor (ERR) signaling pathway from Tox21 library - cell viability counter screen (AID 1224834); also: nearly all actives have a fitted effect of over 30% in size
How it was run: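 ERR reporter cells, 2,000 per well, rested 6 h, then exposed to compound in DMSO for 17.5 hours at 37 C. Viability read as fluorescence after 30 min with CellTiter-Fluor.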

[6] = target: Luciferin 4-monooxygenase (Photinus pyralis) (UniProt P08659); assay: qHTS assay to identify small molecule inhibitors of firefly luciferase (AID 1224835); also: series mostly up to about 120 µM; nearly all actives have a fitted effect of over 25% in size
Luciferin 4-monooxygenase (Photinus pyralis), sequence (P08659 whole entry, looked up): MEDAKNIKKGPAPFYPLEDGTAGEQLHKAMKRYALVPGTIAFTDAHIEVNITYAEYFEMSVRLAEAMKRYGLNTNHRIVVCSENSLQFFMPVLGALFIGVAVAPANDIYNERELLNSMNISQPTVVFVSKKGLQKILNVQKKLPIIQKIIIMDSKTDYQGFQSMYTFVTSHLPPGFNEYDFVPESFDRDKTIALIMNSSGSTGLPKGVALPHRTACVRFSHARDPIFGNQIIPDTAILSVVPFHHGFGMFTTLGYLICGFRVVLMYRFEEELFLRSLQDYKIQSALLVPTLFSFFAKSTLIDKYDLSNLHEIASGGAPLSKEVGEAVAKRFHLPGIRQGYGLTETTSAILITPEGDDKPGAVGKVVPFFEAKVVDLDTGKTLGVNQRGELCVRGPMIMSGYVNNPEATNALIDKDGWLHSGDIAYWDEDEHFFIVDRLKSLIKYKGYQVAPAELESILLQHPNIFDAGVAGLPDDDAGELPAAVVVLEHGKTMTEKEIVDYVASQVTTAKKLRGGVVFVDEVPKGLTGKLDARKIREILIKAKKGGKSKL
How it was run: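 Quantitative HTS format; KM concentrations of both substrates. Purified P. pyralis FLuc activity quantified from luminescence images.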

[7] = qHTS assay to identify small molecule agonists of the constitutive androstane receptor (CAR) signaling pathway - cell viability counter screen (AID 1224836); also: series mostly up to about 92 µM; nearly all actives have a fitted effect of over 45% in size
How it was run: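 HepG2 cells stably carrying hCAR and a CYP2B6-2.2kb reporter were plated 4 h, then given compounds at 15 concentrations plus PK11195 (final 0.75 uM). After 23 h at 37 C, viability was read by CellTiter-Fluor fluorescence.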

[8] = qHTS assay to identify small molecule antagonists of the constitutive androstane receptor (CAR) signaling pathway - cell viability counter screen (AID 1224837); also: series mostly up to about 92 µM; nearly all actives have a fitted effect of over 45% in size
How it was run: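 HepG2 cells stably carrying hCAR and CYP2B6-2.2kb reporter, stimulated with 50 nM CITCO and compounds at 15 concentrations for 23 h at 37 C. Viability measured by CellTiter-Fluor fluorescence.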

[9] = target: Nuclear receptor subfamily 1 group I member 3 (Homo sapiens) (UniProt Q14994); assay: qHTS assay to identify small molecule antagonists of the constitutive androstane receptor (CAR) signaling pathway (AID 1224838); also: nearly all actives have a fitted effect of over 40% in size
Nuclear receptor subfamily 1 group I member 3 (Homo sapiens), sequence (Q14994 whole entry, looked up): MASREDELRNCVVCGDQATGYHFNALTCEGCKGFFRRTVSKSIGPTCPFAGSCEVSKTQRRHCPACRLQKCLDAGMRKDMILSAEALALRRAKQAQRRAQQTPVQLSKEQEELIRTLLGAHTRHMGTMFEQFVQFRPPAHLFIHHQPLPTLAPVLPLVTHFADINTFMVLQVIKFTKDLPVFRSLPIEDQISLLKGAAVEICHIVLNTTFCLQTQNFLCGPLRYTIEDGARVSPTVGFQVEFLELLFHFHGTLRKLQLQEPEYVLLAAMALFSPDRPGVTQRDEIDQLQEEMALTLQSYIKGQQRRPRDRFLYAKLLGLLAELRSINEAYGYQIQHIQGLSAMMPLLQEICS
How it was run: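 HepG2 cells stably carrying hCAR and a CYP2B6-2.2kb luciferase reporter, seeded 4 hrs before compound (15 concentrations). Stimulated with 50 nM CITCO for 24 hr at 37 C. ONE-Glo luminescence read after 30 min at room temperature.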

[10] = target: Nuclear receptor subfamily 1 group I member 3 (Homo sapiens) (UniProt Q14994); assay: qHTS assay to identify small molecule agonists of the constitutive androstane receptor (CAR) signaling pathway (AID 1224839); also: series mostly up to about 92 µM; nearly all actives have a fitted effect of over 15% in size
How it was run: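 HepG2 cells stably expressing hCAR and a CYP2B6-2.2kb luciferase reporter were treated with compounds at 15 concentrations plus 0.75 uM PK11195 (final) for 24 h at 37 C; luminescence was read after ONE-Glo addition.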

[11] = qHTS assay to identify small molecule antagonists of the estrogen related receptor signaling pathway with the pleiotropic PPARgamma coactivator (PGC) from Tox21 10K library - cell viability counter screen (AID 1224840; active = well fitted cell-killing curve with a large enough effect in the repeat runs, not every such curve was filed as active; also: nearly all actives have a fitted effect of over 40% in size)
How it was run: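 PGC/ERR cells (2,000/well) plated 6 h, then compound-treated for 17.5 h at 37 C. Viability measured by CellTiter-Fluor fluorescence after 30 min at 37 C, multiplexed with the pathway assay.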

[12] = qHTS assay to identify small molecule antagonists of the estrogen related receptor signaling pathway with the pleiotropic PPARgamma coactivator (PGC) from Tox21 10K library (AID 1224841; call rule not given here; also: series mostly up to about 92 µM; actives are mostly falling curves and most rising ones were filed inactive; nearly all actives have a fitted effect of over 50% in size)
How it was run: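 PGC/ERR cell line, 2,000 cells/well, pre-incubated 6 hours at 37 C, then exposed to compounds for 18 hours at 37 C; luciferase read with One-Glo luminescence after 30 min at room temperature.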

[13] = qHTS assay to identify small molecule agonists of the estrogen related receptor signaling pathway with the pleiotropic PPARgamma coactivator (PGC) from Tox21 10K library (AID 1224842); also: nearly all actives have a fitted effect of over 15% in size
How it was run: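 PGC/ERR reporter cells (NTP line) were seeded 2,000 per well, rested 6 h at 37 C/5% CO2, then pin-dosed with compounds in DMSO for 18 h at 37 C; luciferase read by One-Glo luminescence after 30 min at room temperature.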

[14] = target: Thyrotropin receptor (Homo sapiens) (UniProt P16473); assay: qHTS assay to identify small molecule agonists of the thyroid stimulating hormone receptor (TSHR) signaling pathway (AID 1224843; calls by dose curve; also: nearly all actives have a fitted effect of over 45% in size)
Thyrotropin receptor (Homo sapiens), sequence (P16473 whole entry, looked up): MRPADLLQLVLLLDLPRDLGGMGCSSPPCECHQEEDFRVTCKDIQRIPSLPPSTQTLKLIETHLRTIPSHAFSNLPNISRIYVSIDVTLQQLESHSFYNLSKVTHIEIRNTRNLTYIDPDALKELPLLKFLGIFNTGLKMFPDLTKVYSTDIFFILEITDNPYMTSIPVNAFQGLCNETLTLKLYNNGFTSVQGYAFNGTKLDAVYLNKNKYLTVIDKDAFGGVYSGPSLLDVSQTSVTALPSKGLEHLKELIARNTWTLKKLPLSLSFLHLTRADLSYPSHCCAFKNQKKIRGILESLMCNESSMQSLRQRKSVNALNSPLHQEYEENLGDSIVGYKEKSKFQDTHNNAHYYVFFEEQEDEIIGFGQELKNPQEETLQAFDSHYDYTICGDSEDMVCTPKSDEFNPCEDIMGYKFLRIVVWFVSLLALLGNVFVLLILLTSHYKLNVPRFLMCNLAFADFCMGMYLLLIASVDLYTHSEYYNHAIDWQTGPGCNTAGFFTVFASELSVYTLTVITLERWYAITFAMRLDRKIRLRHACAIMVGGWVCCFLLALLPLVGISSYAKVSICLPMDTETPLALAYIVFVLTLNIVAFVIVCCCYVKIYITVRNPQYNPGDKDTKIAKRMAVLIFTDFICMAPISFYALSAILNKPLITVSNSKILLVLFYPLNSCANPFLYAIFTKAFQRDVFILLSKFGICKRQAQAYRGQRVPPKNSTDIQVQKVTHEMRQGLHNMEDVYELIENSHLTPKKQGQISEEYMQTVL
How it was run: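 TSHR-expressing HEK293 cells (800 per well) were exposed to compounds for 30 min at room temperature. cAMP was then detected by HTRF competition with cAMP-d2 and anti-cAMP cryptate, read after 1 h at room temperature. Fifteen concentrations, triplicate.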

[15] = qHTS assay to identify small molecule antagonists of the estrogen related receptor (ERR) signaling pathway - cell viability counter screen (AID 1224818); also: series mostly up to about 46 µM
How it was run: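 ERR cells, 2,000 per well, compound added after 6 h and incubated 17.5 h at 37 C. Viability read by CellTiter-Fluor fluorescence after a further 30 min at 37 C.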

[16] = qHTS assay to identify small molecule antagonists of the estrogen related receptor (ERR) signaling pathway (AID 1224819;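 also: luminescence from an ERR-driven luciferase reporter measured with One-Glo reagent; series mostly up to about 46 µM; nearly all actives have a fitted effect of over 50% in size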)
How it was run: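 ERR reporter cell line (NTP) plated at 2,000 cells/well, settled 6 h at 37C/5% CO2, then exposed to LOPAC compounds for 18 h at 37C. One-Glo luciferase luminescence read after 30 min at room temperature.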

[17] = qHTS assay to identify small molecule agonists of the estrogen related receptor (ERR) signaling pathway (AID 1224820)
How it was run: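 ERR reporter cells (NTP line) plated 2,000/well, incubated 6 h at 37 C/5% CO2, then pinned with compounds in DMSO and held 18 h at 37 C. One-Glo added; luminescence read after 30 min at room temperature.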

[18] = test system: estrogen-related receptor alpha (ERRalpha) with PGC-1alpha coactivator, human; assay: qHTS assay to identify small molecule antagonists of the estrogen related receptor signaling pathway with the pleiotropic PPARgamma coactivator (PGC) (AID 1224821; calls by dose curve)
How it was run: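 Cells engineered for PGC/ERR signalling (line from NTP) were plated 6 h at 37 C/5% CO2, then exposed to DMSO-dissolved compound for 18 h at 37 C. Luciferase activity was read by One-Glo luminescence after 30 min at room temperature.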

[19] = qHTS assay to identify small molecule antagonists of the estrogen related receptor signaling pathway with the pleiotropic PPARgamma coactivator (PGC) cell viability counter screen (AID 1224822; also: series mostly up to about 46 µM)
How it was run: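 PGC/ERR cells rested 6 h, then compound-treated 17.5 h at 37 C. CellTiter-Fluor added for 30 min at 37 C, viability measured by fluorescence intensity.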

[20] = qHTS assay to identify small molecule agonists of the estrogen related receptor signaling pathway with the pleiotropic PPARgamma coactivator (PGC) (AID 1224823)
How it was run: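 PGC/ERR reporter cells were seeded, rested 6 h at 37 C/5% CO2, then exposed to compounds in DMSO by pin transfer for 18 h at 37 C. Luciferase activity was read as luminescence after One-Glo reagent and 30 min at room temperature.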

Measured: Potency

COc1cccc(C=O)c1
not listed: [15] | [16] | [17] | [18] | [19] | [20]
inactive: all other assays above

CCN(CC)C1CCCCC1
not listed: [14] | [15] | [16] | [17] | [18] | [19] | [20]
inactive: all other assays above

CCSC(=O)Cl
not listed: [15] | [16] | [17] | [18] | [19] | [20]
inactive: all other assays above

O=C(Cl)c1ccccc1
not listed: [15] | [16] | [17] | [18] | [19] | [20]
inactive: all other assays above

C=CCN1CC[C@]23CCCC[C@H]2[C@H]1Cc1ccc(O)cc13
not listed: [15] | [16] | [17] | [18] | [19] | [20]
inactive: all other assays above

O=C(CCl)NCO
not listed: [15] | [16] | [17] | [18] | [19] | [20]
inactive: all other assays above

BrCC1CO1 (stereo unspecified)
inactive: [1] | [2] | [3] | [4] | [5] | [6] | [7] | [8] | [9] | [10]

CC1NCCOC1c1ccccc1 (stereo unspecified)
not listed: [15] | [16] | [17] | [18] | [19] | [20]
inactive: all other assays above

CC(Cc1ccccc1)NCCCCl (stereo unspecified)
not listed: [12] | [13] | [15] | [16] | [17] | [18] | [19] | [20]
inactive: all other assays above

O=c1[nH]oc2c1CCNC2
not listed: [9] | [10]
inactive: all other assays above

CCCCS(=O)(=O)Cl
not listed: [15] | [16] | [17] | [18] | [19] | [20]
inactive: all other assays above

COc1ccccc1OC
not listed: [15] | [16] | [17] | [18] | [19] | [20]
inactive: all other assays above

CCC(C(N)=O)N1CCCC1=O (stereo unspecified)
not listed: [12] | [13] | [15] | [16] | [17] | [18] | [19] | [20]
inactive: all other assays above

CC[C@@H](CO)NC(=O)[C@@H]1C=C2c3cccc4[nH]cc(c34)C[C@H]2N(C)C1
not listed: [9] | [10]
inactive: all other assays above

C=C(C)[C@H]1CN[C@H](C(=O)O)[C@H]1CC(=O)O
not listed: [9] | [12] | [13] | [16] | [17] | [18] | [20]
inactive: all other assays above

Cn1c(CCCC(=O)O)nc2cc(N(CCCl)CCCl)ccc21
not listed: [9] | [16]
inactive: all other assays above

CCC(=O)OC1(c2ccccc2)CCN(C)CC1
inactive: [1] | [2] | [3] | [4] | [5] | [6] | [7] | [8] | [9] | [10] | [14]

CCNc1nc(NCC)nc(SC)n1
not listed: [12] | [13] | [15] | [16] | [17] | [18] | [19] | [20]
inactive: all other assays above

C=C(Cl)CSC(=S)N(CC)CC
inactive: [1] | [2] | [3] | [4] | [5] | [6] | [7] | [8] | [9] | [11]

O=CCCl
not listed: [12] | [13] | [15] | [16] | [17] | [18] | [19] | [20]
inactive: all other assays above
